# Hits are enriched below; roughly 19% of the tested compounds scored in any of these assays.
# KB-3-1 tox: kills parental KB-3-1 adenocarcinoma cells. KB-3-1 viability, CellTiter-Glo ATP luminescence, 72 h. Potency, µM (top dose mostly 46.1 µM), actives largely listed as cytotoxic. actives 1.4% (n = 400,000); also: nearly all actives have a fitted effect of over 60% in size
#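 72 h, 37 °C compound treatment of KB-3-1 parental cells; CellTiter-Glo added, 10 min, luminescence read. Data corrected against DMSO-only plates and normalized before curve fitting.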
# KB-V1 MDR tox: kills drug-selected multidrug resistant KB-V1 cells. KB-V1 MDR cells viability, CellTiter-Glo, 72 h. Potency, µM (series often up to 46.1 µM), most hits filed as cytotoxic. actives 3.4% (n = 400,000); also: nearly all actives have a fitted effect of over 60% in size
#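 KB-V1, DMEM (no phenol red) + 10% FBS; cpd pin-transferred, titration series; 72 h, 37 degrees C; CellTiter-Glo, luminescence. Data normalized, curve-fit.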
# DT40 TDP1 no CPT: qHTS for Inhibitors of human tyrosyl-DNA phosphodiesterase 1 (TDP1): qHTS in cells in absence of CPT | DT40 Tdp1-/- hTDP1 cells, no CPT, ATP luminescence, 48 h | Potency, µM (doses to about 46.2 µM), for inactives: at the top dose activity change, negative = growth inhibition, hits mostly inhibitors | actives 15% (n = 420,000) | AID 686978, 2013; also: nearly all actives have a fitted effect of over 55% in size
#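 Chicken DT40 Tdp1-/- cells complemented with human TDP1, screened without camptothecin (DMSO vehicle only), 400 cells/well. Compounds pin-transferred, cells incubated at 37 °C for at least 48 hr. Growth read as ATP-dependent luminescence (CellTiter-Glo, 30 min at RT).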
# HT1080 IDH1KD tx: HT-1080 IDH1 knockdown cell toxicity (counter line) | HT-1080 IDH1 knockdown viability, ATP luminescence, 48 h | Potency, µM (series often up to 46.1 µM), without a hit: at the highest dose activity, negative = toxicity, most hits filed as cytotoxic | actives 2% (n = 360,000) | AID 686971;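 also: 0% = DMSO wells and -100% = cell-free medium wells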
#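 % activity derives from luminescence (CellTiter-Glo), normalised to DMSO and no-cell wells. HT-1080-IDH1KD cells, 750/well, had 48 h compound exposure at 37 °C.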
# HT1080-NT tox: kills 2HG-producing HT-1080-NT fibrosarcoma cells | HT-1080-NT fibrosarcoma viability, CellTiter-Glo ATP luminescence, 48 h | Potency, µM (titrated, usually from 46.1 µM), inactives show top-dose activity, negative = less viability, hits mostly cytotoxic | actives 1.6% (n = 360,000);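 also: NT is the 2HG producing partner of a matched IDH1 knockdown line; 0% = DMSO-treated cells and -100% = media-only wells without cells; nearly all actives have a fitted effect of over 55% in size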
#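 HT-1080-NT; 750 cells/well; 5% FBS RPMI; 48 h compound, 37 degrees C; CellTiter-Glo luminescence; curve fitting and curve-class assignment.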
# DT40 TDP1 CPT: growth inhibition of DT40 Tdp1-/-;hTDP1 cells with camptothecin (screen for TDP1 inhibitors); chicken DT40 Tdp1-/-;hTDP1 cells + 20 nM CPT, ATP luminescence, 48 h; Potency, µM (highest dose often 46.2 µM), for inactives: at the highest dose activity change, negative = growth inhibition, hits mostly inhibitors; actives 12% (n = 420,000); AID 686979; also: nearly all actives have a fitted effect of over 55% in size
#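 Chicken DT40 Tdp1-/- cells complemented with human TDP1, 400 cells/well, exposed to compounds plus 20 nM camptothecin for at least 48 h at 37 C; viability read as ATP content by CellTiter-Glo luminescence.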
# * marks the source's active call; other numbers are inactive results; i = inactive; ? = inconclusive; . = no result given; ! = not confirmed by another sample; [ ] = remark or other dose. Calls follow the shape of the dose curve; as a rule, active = well fitted curve in the direction sought with a large enough effect; inconclusive = small, poorly fitted or top-dose-only effect, or another doubt; inactive = no such curve, though single readings can be large; an effect the other way counts as inactive or inconclusive. Unless noted, % is scaled to controls: 0 for no effect and ±100 for the full control effect; potency is read from the fitted curve at half-maximal effect.
SMILES,KB-3-1 tox,KB-V1 MDR tox,DT40 TDP1 no CPT,HT1080 IDH1KD tx,HT1080-NT tox,DT40 TDP1 CPT
COc1cccc(C2=Cc3ccc(F)cc3C(CC(C)=O)N2c2ccc(-c3cc(OC)c(OC)c(OC)c3)cc2)c1 (stereo not given),i,i,-13.6%,3.4%,14.6%,-3.0%
O=C(O)c1cc(S(=O)(=O)NC(CO)C(O)c2ccc([N+](=O)[O-])cc2)ccc1Br (stereo not given),i,i,1.0%,3.2%,11.6%,3.8%
CCCCOc1ccc(N(CC(=O)NCc2ccccc2)C(=O)c2csnn2)cc1,i,?,16.4µM*,-15.7%,-3.5%,?
Cc1ccc(C(=O)NCC(=O)Nc2ccc(S(=O)(=O)Nc3cc(C)nc(C)n3)cc2)cc1,i,i,13.1%,-1.6%,0.2%,-12.6%
Cc1ccc(NC(=O)c2ccc3c(c2)NC(=O)c2ccccc2S3)cc1,6.51µM*,9.2µM*,2.59µM*,.,.,3.66µM*
CN(C)c1ccc(C(CNS(=O)(=O)c2ccc3ccccc3c2)c2c[nH]c3ccccc23)cc1 (stereo not given),i,14.6µM*,?,0.2%,-1.8%,?
CCn1cc(C(=O)O)c(=O)c2cc(F)c(N3CCN(C(=O)Nc4ccccc4)CC3)cc21,i,i,23.1µM*,-8.4%,1.3%[9.24 µM],20.6µM*
CC(=O)N1CCN(c2ccc(Oc3ccc([N+](=O)[O-])c(C(F)(F)F)c3)cc2)CC1,?,5.17µM*,2.91µM*,-29.0%,?,11.6µM*
COc1ccc(-c2cc(C(=O)O)c3ccccc3n2)c(OC)c1,i,i,-12.4%,-9.5%,-4.0%,-10.1%
COc1ccc(CNC(=O)C2CCN(c3nc4ccccc4[nH]3)CC2)cc1OC,i,i,-26.2%,.,.,-15.9%
Cc1cccc(NC(=O)CS(=O)(=O)c2cn(CC(=O)N3CCOCC3)c3ccccc23)c1,i,i,2.31µM*,16.1%,0.0%,0.517µM*
CC(C)(C)c1ccc(-c2noc(CCC(=O)NCC3CCCO3)n2)cc1 (stereo not given),?,?,?,-18.2%,-2.5%,20.6µM*
CCOC(=O)C1CCCN(CC(=O)Nc2nccs2)C1 (stereo not given),i,?,5.4%,13.9%,16.3%,20.8%
CCc1ccc(-c2nc(CN3CCC(C(=O)NCCc4ccc(C)cc4)CC3)c(C)o2)cc1,i,i,?,.,.,-9.6%
O=C(NC1CCCC1)c1cnn2c(C(F)(F)F)cc(-c3ccc4c(c3)OCO4)nc12,i,?,16.4µM*,10.2%,3.5%,7.31µM*
COc1cc(C(CC(=O)Nc2ccc(F)cc2F)N2Cc3ccccc3C2=O)cc(OC)c1OC (stereo not given),i,i,?,.,.,?
Cc1cc(N2CCN(C(=O)c3[nH]c(C(F)(F)F)nc3-c3ccccc3)CC2)c2ccccc2n1,?,?,14.6µM*,?,?,16.4µM*
COc1ccc2c(c1)NC(c1ccc(F)cc1)=NC(c1ccc(F)cc1)=N2,i,i,?,.,.,?
CC(CNC(=S)Nc1cc(F)cc(F)c1)CSc1ccc(Cl)cc1 (stereo not given),i,?,25.9µM*,?,18.4µM*,?
Cc1nn(Cc2c(Cl)cccc2Cl)c(C)c1C(=O)NCc1ccc(C)n1C,i,i,-26.7%,-1.4%,-1.3%,?
COc1ccc2c(c1)-c1nc(NC(=O)c3cc(Cl)ccc3OC)sc1CC2,.,.,?,.,.,8.2µM*
CC(C)CC(=O)[C@@H](O)Cc1ccc(O)cc1,i,?,-22.2%,4.1%,19.4%,-2.9%
COc1ccc(N2CCN(S(=O)(=O)c3c(C)nc4scc(C)n4c3=O)CC2)cc1,i,?,?,0.6%,-0.4%,-23.9%
CC1CN(C(=O)COC(=O)c2ccc(Cl)nc2)CC(C)O1 (stereo not given),i,i,0.3%,5.7%,15.6%,11.6%
CC(=O)c1cccc(NC(=O)c2cc(=O)[nH]c3ccc(S(=O)(=O)N4CCOCC4)cc23)c1,i,i,-13.1%,16.1%,5.2%,4.6%
SMILES,KB-3-1 tox,KB-V1 MDR tox,DT40 TDP1 no CPT,HT1080 IDH1KD tx,HT1080-NT tox,DT40 TDP1 CPT
CC1CN(C(=O)c2cc(-c3ccc(Cl)s3)nc3ccccc23)CC(C)O1 (stereo not given),i,i,16.4µM*,-6.2%,5.0%,?
CCN(CC)C(=O)c1[nH]cnc1C(=O)N[C@@H](Cc1ccccc1)C(=O)OC(C)(C)C,i,i,?,-5.6%,1.8%,?
Cc1ccc(/C=N/NS(=O)(=O)c2ccccc2)o1,i,i,-22.7%,-1.8%,-2.4%,-15.4%
COC(=O)C1C(c2ccccc2)C(C(=O)OCc2ccco2)C1c1ccccc1 (stereo not given),?,13µM*,?,-22.7%,6.8%,?
Cc1ccccc1CNCCCSc1nnnn1-c1ccccc1,i,i,-27.5%,.,.,-22.6%
O=C(NCc1ccccc1Cl)c1ccccc1CCc1ccccc1,i,i,16.4µM*,-9.8%,-8.6%,?
CCOC(=O)c1ccc(NC(=O)CSc2cn(CC(=O)N3CCCC3)c3ccccc23)cc1,.,.,18.4µM*,.,.,?
CCN(CC)c1ccc(/C=N/NC(=O)c2ccco2)cc1,3.66µM*,i,3.26µM*,2.59µM*,?,?
O=C(NCCN1CCOCC1)c1cccc(S(=O)(=O)Nc2ccc(Br)cc2)c1,i,i,-14.1%,-1.8%,-3.6%,-17.1%
CCCCn1c(-c2ccc(Cl)c(Cl)c2)nc2cc3[nH]c(=O)c(C(C)C)nc3cc21,i,i,?,-29.3%,-10.4%,?
OCC1OC(n2cnc3c(=S)nc[nH]c32)C(O)C1O (stereo not given),0.581µM*,?,?,.,.,10µM*!
O=C(COc1ccccc1)Nc1nc(-c2cccnc2)cs1,i,i,?,7.4%,8.2%[9.24 µM],?
CCOc1ccccc1CNC(=O)Cn1ccc2cc(S(=O)(=O)N3CCC(C)CC3)ccc21,i,i,20.6µM*,-25.4%,-9.1%,?
O=C(C1CCN(c2nc(-c3ccccc3)nc3c2CCC3)CC1)N1CCCC1,i,i,?,-1.5%,-0.1%,?
Cc1ccc(C)c(N2CCN(C(=O)CCC(=O)Nc3nnc(C(F)(F)F)s3)CC2)c1,i,i,3.6%,-12.3%,-18.2%,?
COc1ccc(CN(C)C(=O)CNC(=O)c2sc3ccccc3c2Cl)c(OC)c1OC,?,5.8µM*,-24.3%,4.2%,3.6%,?

# High-throughput results: PubChem, National Center for Advancing Translational Sciences (NCATS)
